Rab9 promoter act: activates the Rab9 promoter; Huh7 Rab9 promoter-luciferase reporter, luminescence, 24 h; Potency, µM (top dose mostly 9.22 µM), most hits filed as activators; 320,000 tested, 2.8% active; further: nearly all actives have a fitted effect of over 60% in size
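Huh7 cells stably carrying a Rab9 promoter-luciferase reporter, 1500 cells per well in OP-MEM I with 10% FBS, treated with compound 24 hours at 37C. Luciferase activity read by luminescence after 10 minutes with Amplite reagent.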
NPC1 promoter act: activators of NPC1 promoter | Huh7 NPC1 promoter luciferase reporter, 24 h | Potency, µM (top dose mostly 9.22 µM), actives largely listed as activators | 320,000 tested, 2.4% active | AID 485313; further: nearly all actives have a fitted effect of over 60% in size
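Huh7 reporter cells (NPC1 promoter driving luciferase) are dosed with compound for 24 h at 37 °C, 5% CO2; luciferase detection reagent is then added and luminescence measured after 10 min at ambient temperature.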
ELG1 repair inh: inhibitors of ELG1-dependent DNA repair in HEK293T cells | HEK293T ELG1-luciferase reporter, luminescence, 16 h; DNA damage induced by 5-fluorouridine | Potency, µM (titrated, usually from 46.1 µM), actives largely listed as inhibitors | 330,000 tested, 2.3% active; further: nearly all actives have a fitted effect of over 55% in size
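5-Fluorouridine DNA damage + compound/DMSO, 2,000 cells/well, 16 h, 37 °C/5% CO2. ONE-Glo, 30 min RT, luminescence. Readout = decrease in reporter signal.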
ELG1 genotoxic: induces genotoxicity in HEK293T cells with luciferase-tagged ELG1. Potency, µM (titrated, usually from 46 µM), actives largely listed as activators. AID 504466. HEK293T ELG1-luciferase reporter, luminescence, 16 h. 330,000 tested, 1.3% active; further: nearly all actives have a fitted effect of over 60% in size
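HEK293T cells expressing luciferase-tagged ELG1 were treated with compound or DMSO for 16 hr at 37°C. Luciferase activity was then read after 30 min with ONE-Glo at room temperature; rising signal flags genetic stress.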
FLuc counter: firefly luciferase modulation, counter-screen for miR-21 project; purified FLuc, Km substrates, luminescence inhibition; AID 588342; Potency, µM (top dose mostly 57.5 µM), actives largely listed as inhibitors; P08659; 360,000 tested, 6.9% active; further: nearly all actives have a fitted effect of over 55% in size
Target sequence (P08659 whole entry, looked up): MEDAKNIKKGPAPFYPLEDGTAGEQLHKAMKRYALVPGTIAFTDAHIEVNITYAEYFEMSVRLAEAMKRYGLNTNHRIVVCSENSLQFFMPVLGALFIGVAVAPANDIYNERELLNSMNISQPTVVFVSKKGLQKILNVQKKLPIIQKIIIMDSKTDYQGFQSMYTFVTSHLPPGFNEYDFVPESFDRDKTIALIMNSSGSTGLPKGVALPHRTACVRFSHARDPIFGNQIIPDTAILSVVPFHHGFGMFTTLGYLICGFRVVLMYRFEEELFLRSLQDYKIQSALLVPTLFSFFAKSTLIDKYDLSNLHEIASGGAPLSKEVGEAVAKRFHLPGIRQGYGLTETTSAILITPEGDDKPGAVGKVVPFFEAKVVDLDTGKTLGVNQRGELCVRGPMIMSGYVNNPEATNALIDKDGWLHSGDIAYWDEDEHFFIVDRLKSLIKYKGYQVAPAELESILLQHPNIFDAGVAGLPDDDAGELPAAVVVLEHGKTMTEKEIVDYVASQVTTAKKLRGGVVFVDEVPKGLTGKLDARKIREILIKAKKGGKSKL
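Purified P. pyralis luciferase (10nM final) with 10uM D-luciferin and 10uM ATP (Km levels) in 50mM Tris acetate pH 7.5, 10mM Mg acetate, 0.01% Tween-20, 0.05% BSA; qHTS 6-point titration, ~60 µM downward; luminescence read.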
SMN2 splice up: enhancers of SMN2 splice variant expression; HEK293 SMN2-luciferase splicing reporter, luminescence, 30-36 h; Potency, µM (top dose mostly 46.1 µM), most hits filed as activators; 210,000 tested, 2.8% active; AID 1458; further: nearly all actives have a fitted effect of over 55% in size
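HEK293 cells carry an SMN2 minigene-luciferase reporter in which exon 7 inclusion puts luciferase in frame. Cells were seeded at 2000 cells/well, attached for 10-12 hours, then exposed to compounds for 30-36 hours at 37C before ONE-Glo luminescence.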
Each line names hits and unclear results; the compound was inactive in the other large screens. Hits are enriched below; roughly 9.4% of the tested compounds scored in any of these assays. The call rests on the fitted dose curve; in most records, active means well fitted curve in the direction sought with a large enough effect; inconclusive means small, poorly fitted or top-dose-only effect, or another doubt; inactive means no such curve, though single readings can be large; an effect the other way counts as inactive or inconclusive.

CN1c2ccccc2C(C)(C)C12CC(c1cccc(S(=O)(=O)N3CCCC3)c1)=NO2 (configuration not stated)	SMN2 splice up inconclusive
CC(C)N(C(=O)COC(=O)c1cccnc1Cl)c1ccccc1	none (no result: Rab9 promoter act, NPC1 promoter act, FLuc counter, SMN2 splice up)
Cc1ccccc1NC(=O)Cn1c(SCC(=O)Nc2ccc(F)cc2)nc2ccccc21	none (no result: Rab9 promoter act, NPC1 promoter act, ELG1 repair inh, ELG1 genotoxic, SMN2 splice up)
Cc1cccc(N2CCN(C(=O)C3CCC(CNS(=O)(=O)c4cccs4)CC3)CC2)c1C (configuration not stated)	ELG1 repair inh 9.2µM (no result: SMN2 splice up)
Cc1ccc(C(=O)Nc2nc(-c3ccc(F)cc3)cs2)o1	FLuc counter 30µM (no result: SMN2 splice up)
O=C(/C=C/c1ccco1)Nc1nc(-c2ccccn2)cs1	Rab9 promoter act inconclusive, NPC1 promoter act inconclusive, ELG1 repair inh inconclusive, FLuc counter 21µM, SMN2 splice up inconclusive
COc1cccc(/C=C/c2onc(C)c2S(=O)(=O)N2CCC(C(=O)N3CCCCC3)CC2)c1	none (no result: Rab9 promoter act, NPC1 promoter act, ELG1 repair inh, ELG1 genotoxic, SMN2 splice up)
CCOc1ccc(C(=O)N(Cc2ccc(C(C)C)cc2)Cc2ccco2)cc1	none (no result: Rab9 promoter act, NPC1 promoter act, ELG1 repair inh, ELG1 genotoxic)
O=C(COC(=O)c1cccnc1Cl)c1ccccc1	ELG1 repair inh inconclusive, ELG1 genotoxic inconclusive, FLuc counter 2.7µM
Cc1ccc(OC(=O)c2cccc([N+](=O)[O-])c2)c(-n2nc3ccccc3n2)c1	Rab9 promoter act 2.82µM, NPC1 promoter act 3.55µM, ELG1 repair inh inconclusive, ELG1 genotoxic inconclusive, FLuc counter inconclusive, SMN2 splice up 12.6µM
Cc1c2cnn(-c3ccccc3)c(=O)c2c(C)n1CCCC(=O)Nc1ccc(F)cc1F	none (no result: Rab9 promoter act, NPC1 promoter act, ELG1 repair inh, ELG1 genotoxic)
Cc1nnc(SCC(=O)Nc2sc3c(c2C#N)CCCCC3)n1N	ELG1 repair inh inconclusive, ELG1 genotoxic inconclusive, FLuc counter 21µM
CC(=O)Nc1ccc(OC(=O)CC2SC(=O)NC2=O)cc1 (configuration not stated)	none
CCn1nnc2cc(C(=O)Nc3cc(OC)cc(OC)c3)ccc21	ELG1 repair inh inconclusive, ELG1 genotoxic inconclusive, FLuc counter 17µM (no result: SMN2 splice up)
C/C(=N/Nc1ccccc1[N+](=O)[O-])c1ccc(C)c([N+](=O)[O-])c1	Rab9 promoter act inconclusive, NPC1 promoter act 3.2µM (no result: SMN2 splice up)
CC(C)Cc1nnc(NC(=O)c2ccc3c(=O)n4c(nc3c2)CCC4)s1	none (no result: SMN2 splice up)
Cc1ccccc1Cn1ccc(NC(=O)c2cnn3c(C(F)(F)F)cc(-c4ccco4)nc23)n1	ELG1 repair inh 7.9µM
COc1ccc(Cl)cc1NC(=O)c1noc2c1CCc1ccccc1-2	none (no result: Rab9 promoter act, NPC1 promoter act, ELG1 repair inh, ELG1 genotoxic)
Cc1[nH]n(C(N)=S)c(=O)c1N=Nc1cc(C(F)(F)F)ccc1Cl	none (no result: SMN2 splice up)
COc1ccc(C(CNC(=O)COc2cccc(C(F)(F)F)c2)N2CCCC2)cc1 (configuration not stated)	none (no result: SMN2 splice up)
C[C@H](CO)N1C[C@H](C)[C@@H](CN(C)S(C)(=O)=O)Oc2ccc(NS(=O)(=O)c3ccccc3)cc2C1=O	none (no result: Rab9 promoter act, NPC1 promoter act, FLuc counter, SMN2 splice up)
Oc1ccc(Cl)cc1-c1cc(-c2ccccc2Cl)[nH]n1	FLuc counter inconclusive, SMN2 splice up inconclusive
C/C(=N/NC(=O)c1ccco1)c1cccc(NC(=O)c2ccc(C)o2)c1	FLuc counter 15µM
COc1cc([N+](=O)[O-])ccc1NC(=S)NNC(=O)CCC(=O)Nc1ccccc1Cl	Rab9 promoter act inconclusive, NPC1 promoter act inconclusive, ELG1 repair inh inconclusive, ELG1 genotoxic 9.2µM, FLuc counter inconclusive (no result: SMN2 splice up)
O=C(NCCNCCO)c1c(O)c2cccc3c2n(c1=O)CCC3	ELG1 repair inh 6.5µM, SMN2 splice up inconclusive
Cc1ccc(CCNC(=O)CCCn2c(=O)c3ccccc3n(CC(=O)Nc3cc(Cl)ccc3C)c2=O)cc1	none (no result: Rab9 promoter act, NPC1 promoter act, ELG1 repair inh, ELG1 genotoxic)
CN1CCC2(CC1)CCN(C(=O)c1cccc(F)c1)CC2	none (no result: Rab9 promoter act, NPC1 promoter act, ELG1 repair inh, ELG1 genotoxic, FLuc counter)
OC(COc1ccc2ccccc2c1Cl)CN1CCOCC1 (configuration not stated)	Rab9 promoter act inconclusive, NPC1 promoter act inconclusive, ELG1 repair inh inconclusive, ELG1 genotoxic inconclusive, FLuc counter 17µM, SMN2 splice up inconclusive
Oc1ccc2c(c1)OCC1(O)Cc3cc(O)c(O)cc3C21 (configuration not stated)	none (no result: Rab9 promoter act, NPC1 promoter act, ELG1 repair inh, ELG1 genotoxic, FLuc counter)
CCC(CC)C(=O)Nc1ccccc1C(=O)OCc1cc(=O)n2nc(C3CCCCC3)sc2n1	none (no result: Rab9 promoter act, NPC1 promoter act, ELG1 repair inh, ELG1 genotoxic, SMN2 splice up)
